{"source": "the supplement of paper PMC12282887", "test_in_all_cases": "promoter activity interaction Z-score (Lux/OD deviation from empty-vector control); higher = stronger promoter induction by the compound", "key": {"[1]": {"tested_on": "E. coli BW25113 acrABp lux reporter", "outline": "(§1)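 Four 1:2 dilutions of each compound were tested in biological duplicates on E. coli BW25113 carrying low-copy luxCDABE promoter reporters, either wild type or deleted for one of three genes. Cultures of 40 µl LB Lennox in 384-well plates were kept at 37°C and read for OD600 and luminescence every 30 min for 12 h. Integration windows were 0–8 h for wild type and 1–9 h for deletion strains, and wells under 10% of the median growth value were discarded. The score is a Z-transformed residual of growth-normalised luminescence relative to a control fit.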"}, "[2]": {"tested_on": "E. coli BW25113 micFp lux reporter", "outline": "as §1"}, "[3]": {"tested_on": "E. coli BW25113 ompFp lux reporter", "outline": "as §1"}, "[4]": {"conditions": "17.3 µg/ml, genetic background: wild type"}, "[5]": {"conditions": "17.3 µg/ml, genetic background: ΔmarA"}, "[6]": {"conditions": "17.3 µg/ml, genetic background: Δrob"}, "[7]": {"conditions": "17.3 µg/ml, genetic background: ΔsoxS"}, "[8]": {"conditions": "34.5 µg/ml, genetic background: wild type"}, "[9]": {"conditions": "34.5 µg/ml, genetic background: ΔmarA"}, "[10]": {"conditions": "34.5 µg/ml, genetic background: Δrob"}, "[11]": {"conditions": "34.5 µg/ml, genetic background: ΔsoxS"}, "[12]": {"conditions": "69.1 µg/ml, genetic background: wild type"}, "[13]": {"conditions": "69.1 µg/ml, genetic background: ΔmarA"}, "[14]": {"conditions": "69.1 µg/ml, genetic background: Δrob"}, "[15]": {"conditions": "69.1 µg/ml, genetic background: ΔsoxS"}, "[16]": {"conditions": "138.1 µg/ml, genetic background: wild type"}, "[17]": {"conditions": "138.1 µg/ml, genetic background: ΔmarA"}, "[18]": {"conditions": "138.1 µg/ml, genetic background: Δrob"}, "[19]": {"conditions": "138.1 µg/ml, genetic background: ΔsoxS"}}, "note": "± gives the standard deviation of the averaged measurements."}
{"smiles": "O=C(O)c1ccccc1O", "note": "[Salicylate]", "values": [{"measurement": "promoter activity interaction Z-score", "setting": "[1]; [4]", "value": "-0.103 ± 0.014"}, {"measurement": "promoter activity interaction Z-score", "setting": "[1]; [5]", "value": "-0.589 ± 0.63"}, {"measurement": "promoter activity interaction Z-score", "setting": "[1]; [6]", "value": "-0.226 ± 0.24"}, {"measurement": "promoter activity interaction Z-score", "setting": "[1]; [7]", "value": "-0.152 ± 0.11"}, {"measurement": "promoter activity interaction Z-score", "setting": "[1]; [8]", "value": "-0.242 ± 0.057"}, {"measurement": "promoter activity interaction Z-score", "setting": "[1]; [9]", "value": "-0.128 ± 0.11"}, {"measurement": "promoter activity interaction Z-score", "setting": "[1]; [10]", "value": "-0.178 ± 0.057"}, {"measurement": "promoter activity interaction Z-score", "setting": "[1]; [11]", "value": "-0.392 ± 0.55"}, {"measurement": "promoter activity interaction Z-score", "setting": "[1]; [12]", "value": "-0.168 ± 0.043"}, {"measurement": "promoter activity interaction Z-score", "setting": "[1]; [13]", "value": "-0.559 ± 0.22"}, {"measurement": "promoter activity interaction Z-score", "setting": "[1]; [14]", "value": "-0.327 ± 0.03"}, {"measurement": "promoter activity interaction Z-score", "setting": "[1]; [15]", "value": "-0.194 ± 0.22"}, {"measurement": "promoter activity interaction Z-score", "setting": "[1]; [16]", "value": "1.16 ± 0.76"}, {"measurement": "promoter activity interaction Z-score", "setting": "[1]; [17]", "value": "0.299 ± 0.12"}, {"measurement": "promoter activity interaction Z-score", "setting": "[1]; [18]", "value": "0.954 ± 0.4"}, {"measurement": "promoter activity interaction Z-score", "setting": "[1]; [19]", "value": "1.34 ± 0.39"}, {"measurement": "promoter activity interaction Z-score", "setting": "[2]; [4]", "value": "0.432 ± 0.15"}, {"measurement": "promoter activity interaction Z-score", "setting": "[2]; [5]", "value": "-0.066 ± 0.12"}, {"measurement": "promoter activity interaction Z-score", "setting": "[2]; [6]", "value": "0.521 ± 0.42"}, {"measurement": "promoter activity interaction Z-score", "setting": "[2]; [7]", "value": "0.0126 ± 0.12"}, {"measurement": "promoter activity interaction Z-score", "setting": "[2]; [8]", "value": "0.534 ± 0.39"}, {"measurement": "promoter activity interaction Z-score", "setting": "[2]; [9]", "value": "-0.0684 ± 0.18"}, {"measurement": "promoter activity interaction Z-score", "setting": "[2]; [10]", "value": "0.624 ± 0.05"}, {"measurement": "promoter activity interaction Z-score", "setting": "[2]; [11]", "value": "0.176 ± 0.22"}, {"measurement": "promoter activity interaction Z-score", "setting": "[2]; [12]", "value": "0.858 ± 0.46"}, {"measurement": "promoter activity interaction Z-score", "setting": "[2]; [13]", "value": "0.0541 ± 0.076"}, {"measurement": "promoter activity interaction Z-score", "setting": "[2]; [14]", "value": "1.4 ± 0.11"}, {"measurement": "promoter activity interaction Z-score", "setting": "[2]; [15]", "value": "0.648 ± 0.042"}, {"measurement": "promoter activity interaction Z-score", "setting": "[2]; [16]", "value": "3.02 ± 0.49"}, {"measurement": "promoter activity interaction Z-score", "setting": "[2]; [17]", "value": "0.477 ± 0.32"}, {"measurement": "promoter activity interaction Z-score", "setting": "[2]; [18]", "value": "4.91 ± 0.15"}, {"measurement": "promoter activity interaction Z-score", "setting": "[2]; [19]", "value": "3.15 ± 0.65"}, {"measurement": "promoter activity interaction Z-score", "setting": "[3]; [4]", "value": "-0.258 ± 0.037"}, {"measurement": "promoter activity interaction Z-score", "setting": "[3]; [5]", "value": "-0.336 ± 0.23"}, {"measurement": "promoter activity interaction Z-score", "setting": "[3]; [6]", "value": "-0.349 ± 0.016"}, {"measurement": "promoter activity interaction Z-score", "setting": "[3]; [7]", "value": "-0.27 ± 0.18"}, {"measurement": "promoter activity interaction Z-score", "setting": "[3]; [8]", "value": "-0.259 ± 0.41"}, {"measurement": "promoter activity interaction Z-score", "setting": "[3]; [9]", "value": "-0.439 ± 0.33"}, {"measurement": "promoter activity interaction Z-score", "setting": "[3]; [10]", "value": "-0.523 ± 0.35"}, {"measurement": "promoter activity interaction Z-score", "setting": "[3]; [11]", "value": "0.344 ± 0.3"}, {"measurement": "promoter activity interaction Z-score", "setting": "[3]; [12]", "value": "-0.272 ± 0.29"}, {"measurement": "promoter activity interaction Z-score", "setting": "[3]; [13]", "value": "-0.133 ± 0.11"}, {"measurement": "promoter activity interaction Z-score", "setting": "[3]; [14]", "value": "0.0991 ± 0.22"}, {"measurement": "promoter activity interaction Z-score", "setting": "[3]; [15]", "value": "0.35 ± 0.33"}, {"measurement": "promoter activity interaction Z-score", "setting": "[3]; [16]", "value": "0.5 ± 0.64"}, {"measurement": "promoter activity interaction Z-score", "setting": "[3]; [17]", "value": "-0.462 ± 0.05"}, {"measurement": "promoter activity interaction Z-score", "setting": "[3]; [18]", "value": "0.991 ± 0.12"}, {"measurement": "promoter activity interaction Z-score", "setting": "[3]; [19]", "value": "0.357 ± 1.6"}]}
